Rin1-Abl PPI inh: inhibitors of Rin1-Abl protein binding, primary screen, biochemical, TR-FRET; Tyrosine-protein kinase ABL1 (Homo sapiens) + Ras and Rab interactor 1 (Homo sapiens), …; inhibition, % at 7.35 µM; 360,000 tested, 0.4% active; AID 588664, 2011; in the data active means inhibition above about 5%, passing the limit was not always enough
Neddylation inh: inhibitors of cullin neddylation, primary screen, biochemical, TR-FRET, uHTS, NAE and Ubc12. NEDD8-conjugating enzyme Ubc12 (Homo sapiens) + NEDD8-activating enzyme E1 regulatory …. inhibition, % at 25 µM. 360,000 tested, 0.58% active. AID 651699, 2012; in the data active means inhibition above about 36%
SUMO1-SIM PPI: modulators of SUMO1 protein-protein interactions, primary screen, biochemical, uHTS | Small ubiquitin-related modifier 1 (Homo sapiens), P63165 | SUMO1 binding to a labelled peptide, TR-FRET, 1 h | inhibition, % at 20 µM | 360,000 tested, 0.33% active | AID 602429, 2012; in the data active means inhibition above about 37%
ATG4B inh: ATG4B protease inhibitors, primary screen, biochemical, fluorescence, uHTS. Cysteine protease ATG4B (Homo sapiens), Q9Y4P1. ATG4B cleavage of LC3-PLA2, NBD-HPC fluorescence, 1 h. inhibition, % at 8.33 µM. 340,000 tested, 0.51% active. AID 504462, 2011
Neddyl inh conf: blockade of NEDD8 conjugation to cullin – biochemical, TR-FRET, single concentration, confirmation | shares compounds with Neddylation inh | 1,800 tested, 13% active | TR-FRET cullin neddylation biochemical assay | calls only at 25 µM | AID 652217, 2013;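 further: neddylation substrate is the cullin 1 ring ligase complex with SKP2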
Large screens that a line does not name were inactive (follow-up assays come after a bar, where shown). In the library only some 1.7% were active in any assay of this set; here they are far more common. Unless noted, no stated cut-off is given here; in the data, active means inhibition above about 40%; inactive means the rest.

CC(C)c1ccc(S(=O)(=O)c2n[nH]n3c2nc(=O)c2ccccc23)cc1	Neddylation inh 50.2 | Neddyl inh conf inactive
COc1cccc(/C=N/NC(=O)CSc2cccc3cccnc23)c1	Neddylation inh 46 | Neddyl inh conf inactive
O=C(NNC(=O)c1cc(-c2ccco2)nc2ccccc12)c1ccccc1	none (not shown: Neddylation inh)
CCCCn1nc(C(=O)Nc2ccc(-n3cnnn3)cc2)c2ccccc2c1=O	Neddylation inh 45.0 | Neddyl inh conf inactive
Cc1nn(-c2ccccc2)c(N)c1N=O	none
O=C(NCCO)OC1CC2CC1[C@H]1CCCCN1C2=O (some centres undefined)	none (no result: Rin1-Abl PPI inh, ATG4B inh)
COC(=O)c1ccc(NC(=O)CSC2=Nc3ccccc3C3CC=NN23)cc1 (centres undefined)	none
CCN(CC)c1ccc(/C=N/NC(=O)c2c(Cl)c(C)nn2C)cc1	Neddylation inh 38 | Neddyl inh conf inactive
CCOC(=O)Nc1c(C(=O)OC)[nH]c2cccc(OC)c12	Neddylation inh 41.8 | Neddyl inh conf inactive
COc1cc2c(cc1OC)C(C1C(=O)CC(C)(C)CC1=O)N(C(=O)CCl)CC2 (centres undefined)	Neddylation inh 41 | Neddyl inh conf inactive
Cc1nnn(-c2nonc2N)c1C(=O)N/N=C/c1cccc2ccccc12	Neddylation inh 43.4 | Neddyl inh conf inactive
Cc1nn(C)c(C)c1/C=C(\C#N)S(=O)(=O)c1ccc(F)cc1	none (no result: ATG4B inh)
O=C(CN1C(=O)/C(=C\c2ccco2)SC1=S)Nc1ccc(O)cc1C(=O)O	SUMO1-SIM PPI 87
Cc1nc(C)c(-c2ccccc2)c(=O)[nH]1	none
Cc1ccc(Nc2nnc(SC(C)C(=O)NCC3CCCO3)s2)cc1 (centres undefined)	none
CCc1ccc2nc(N3CCN(C)CC3)c(C#N)cc2c1	Neddylation inh 43 | Neddyl inh conf inactive
CCOc1ccc2[nH]c3ncccc3c(=O)c2c1	Neddylation inh 46.7 | Neddyl inh conf active
Cc1ccc(C(O)c2ncc(-c3ccc4ccccc4c3)[nH]2)cc1F (centres undefined)	none (no result: ATG4B inh)
N#Cc1nc(-c2ccco2)oc1NCCN1CCOCC1	Neddylation inh 38.6 | Neddyl inh conf inactive
CCN(CC(=O)NCc1cccs1)C(=O)/C=C/c1cc(OC)c(OC)c(OC)c1	Neddylation inh 39.5 | Neddyl inh conf active
O=C(Nc1ccc(/C=C/c2nc3ccccc3o2)cc1)c1c(F)cccc1F	none (not shown: Neddylation inh)
COCCNc1nc2ccccc2nc1NS(=O)(=O)c1ccc(C)cc1C	Neddylation inh 38 | Neddyl inh conf active
NCCNC(=O)c1c(NC(=O)c2ccccc2)sc2c1CCCC2	Neddylation inh 46 | Neddyl inh conf inactive
CCOc1cc(N2CCOCC2)c(OCC)cc1NC(=O)C(C)C	none
CCOC(=O)c1c(CN(CC)CC)oc2ccc(OC)cc12	Neddylation inh 37.7 | Neddyl inh conf inactive
CC(C)NC(=O)C1Cc2c(-c3ccc(Cl)cc3)ccnc2O1 (centres undefined)	none (no result: ATG4B inh)
Cc1[nH]c2ccccc2c1/C=N/Nc1nc2ccccc2[nH]1	Neddylation inh 53.4
CC(C)(C)c1ccc(NC(=O)C2CCCN(c3cnccn3)C2)cc1 (centres undefined)	Neddylation inh 41.1 | Neddyl inh conf inactive
C(=C\c1ccc2nncn2c1)/c1ccccc1	Neddylation inh 45.1 (no result: ATG4B inh) | Neddyl inh conf active
NC(=O)CSc1nnc2ccc(-c3ccc(Cl)cc3)nn12	Neddylation inh 42.1 | Neddyl inh conf inactive
COCCSc1nc(N)c2c3c(sc2n1)CN(C)CC3	Neddylation inh 43 | Neddyl inh conf inactive
CCCCn1c(NC(=O)CC)c(C#N)c2nc3ccccc3nc21	none
CCCC[n+]1ccn(-c2nc3ccccc3nc2[N-]S(=O)(=O)c2ccc(Cl)cc2)c1	none
CCNC(=O)COC(=O)C1C(C(=O)OCC)=C(C)NC(C)=C1C(=O)OCC	none
O=C(NCc1ccc(F)cc1F)[C@@H]1CCCN1C(=O)[C@@H]1CCCN1C(=O)c1cccc2ccccc12	none (no result: Rin1-Abl PPI inh, ATG4B inh)
CCOc1ccc(C2NC(=O)c3ccccc3O2)cc1OCC (centres undefined)	Neddylation inh 41 | Neddyl inh conf inactive
CCCCOc1ccc(S(=O)(=O)N2CCN(c3ccc(N4CCN(CC)CC4)nn3)CC2)cc1	Neddylation inh 45.8 | Neddyl inh conf inactive
CCOC(=O)C1=CCN(S(=O)(=O)c2ccc(Cl)cc2)C1c1ccc(C)cc1 (centres undefined)	none (no result: ATG4B inh)
O=C1O[C@@H](c2ccccc2)C[C@@H](O)C(=O)CCCc2ccccc21	none (no result: Rin1-Abl PPI inh, ATG4B inh)
O=C1OC(C(Cl)(Cl)Cl)Nc2ccccc21 (centres undefined)	Neddylation inh 38 (no result: ATG4B inh) | Neddyl inh conf inactive
COc1ccc(OC)c(/C=C/C(=O)NC2=NCCS2)c1	Neddylation inh 41.7
CCCCN(C)C(=O)c1cc2cc3ccc(OC)cc3nc2o1	Neddylation inh 57.7 | Neddyl inh conf active
Cc1cn(-c2cccnc2)c(C)c1CNC[C@H]1O[C@@H](n2cnc3c(N)ncnc32)[C@H](O)[C@@H]1O	Neddylation inh 75 (no result: ATG4B inh) | Neddyl inh conf inactive
Nc1cc(Cl)ccc1C(=O)OCC(=O)NCc1cccs1	Neddylation inh 56.2
Cc1cc(N2CCN(C(c3ccnc4ccccc34)c3nnnn3-c3c(C)cccc3C)CC2)c2ccccc2n1 (centres undefined)	none (no result: Rin1-Abl PPI inh, ATG4B inh)
CCOC(=O)C1CCCN(c2nc3ccccc3nc2NS(=O)(=O)c2ccc(C)cc2)C1 (centres undefined)	Neddylation inh 46.1 | Neddyl inh conf active
Cc1cc(C)n2nc(C(=O)N3CCCC(N4CCN(c5ccccc5C)CC4)C3)cc2n1 (centres undefined)	Neddylation inh 47.4 | Neddyl inh conf inactive
COc1ccc(/C=C/C(=O)OCC(=O)NCc2ccco2)c(OC)c1	none
COc1cccc(OC)c1C(=O)NC(=S)NNC(=O)[C@H]1C[C@@H]1c1ccccc1	Neddylation inh 48 | Neddyl inh conf inactive
COc1cc(CCN(C(=O)c2cccc(S(C)(=O)=O)c2)C(CCc2ccccc2)c2nc3ccccc3[nH]2)cc(OC)c1 (centres undefined)	none (no result: ATG4B inh)
CC1(C(=O)NS(=O)(=O)C2CC2)CCN(C(=O)c2ccccc2F)C1 (centres undefined)	none (no result: ATG4B inh)
COc1cccc(C2C(C(C)=O)=C(C)Nc3ncnn32)c1 (centres undefined)	SUMO1-SIM PPI 38
COc1cc2c(cc1OC)-c1cc(Nc3ccc(C)cc3)nc(=O)n1CC2	none
Cc1cc(-c2ccccc2)nc(N(C)N)c1S(C)(=O)=O	Neddylation inh 38.8 | Neddyl inh conf inactive
COc1ccc(C(CC(=O)N2CCCCC2)c2c(OC)cc(OC)c3ccc(=O)oc23)cc1 (centres undefined)	Neddylation inh 46.6 | Neddyl inh conf active
O=c1nc2c(-c3ccccc3F)n[nH]n2c2ccccc12	none (not shown: Neddylation inh)
O=C(O)c1ccc(CSc2nnc(-c3ccccc3)n2-c2ccccc2)cc1	none
